Test results reported in PubChem BioAssay (EPA / NIEHS).
Where “and” joins values, the source holds several entries; their conditions need not be identical. Identical values can stand only once. Results filed as inconclusive are left out. Calls of active or inactive are those of the source. Rule for the calls, unless noted: active = hit-call score of the fitted dose curve at least 0.9, where 1 is the maximum; inconclusive = response in the unintended direction; inactive = score below 0.9.

Read-out: not listed separately
Test: BSK_4H_Eotaxin3: BioMAP Diversity Plus: 4H Assay for Eotaxin 3 Biomarker Activity (AID 2283000; active = hit-call score of the fitted dose curve at least 0.9, where 1 is the maximum; inactive = score below 0.9;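 for outcome: CCL26 protein level quantified by ELISA in parallel with SRB cytotoxicity check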)
Settings: primary human endothelial cells (HUVEC); actives raise or lower the signal
In short: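 Endothelial primary cells (human umbilical vein) exposed to compound for 24 h. ELISA detection of Eotaxin-3.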

SMILES	outcome	AC50
CCNc1nc(NC(C)(C)C)nc(OC)n1	inactive	–
Cc1ccc([N+](=O)[O-])cc1N	inactive	–
CCOC(=O)C1=NOC(c2ccccc2)(c2ccccc2)C1	inactive	–
c1ccc2sc(SSN3CCOCC3)nc2c1	–	5.26 µM (active)
C[N+](C)(C)CCCNS(=O)(=O)C(F)(F)C(F)(F)C(F)(F)C(F)(F)C(F)(F)C(F)(F)C(F)(F)C(F)(F)F	–	39 µM (active) and 45.1 µM (active)
CC=C(C)C=CC=C(C)C	–	20 µM (active)
Oc1c(Cl)cc(Cl)c(Cl)c1Cl	–	32.5 µM (active)
C1CNCCN1	inactive	–
C=CC(=O)NC(C)(C)C	inactive	–
O=C(O)C(F)(F)C(F)(F)C(F)(F)C(F)(F)C(=O)O	inactive	–
CC1=CC=C(C(C)C)CC1	inactive	–
CC(CCC(=O)O)(c1ccc(O)cc1)c1ccc(O)cc1	inactive	–
Oc1ccc(/C=C/c2cc(O)cc(O)c2)cc1	inactive	–
CCCC(C)C(=O)OCC (centres undefined)	inactive	–
CCCCCCCCC(CO)CCCCCC (centres undefined)	–	5.35 µM (active)
C=C(C)C(=O)OCCCCCCCCCCCC	inactive	–
CCCCCCCO	inactive	–
CC(Cl)COP(=O)(OCC(C)Cl)OCC(C)Cl (centres undefined)	inactive	–
CCC1(C)C(=O)N(Cl)C(=O)N1Cl (centres undefined)	inactive	–

Target: human Peroxisome Proliferator-activated Receptor alpha (PPARa), PPARA (gene 5465) (UniProt Q07869)
Sequence (Q07869 whole entry, looked up): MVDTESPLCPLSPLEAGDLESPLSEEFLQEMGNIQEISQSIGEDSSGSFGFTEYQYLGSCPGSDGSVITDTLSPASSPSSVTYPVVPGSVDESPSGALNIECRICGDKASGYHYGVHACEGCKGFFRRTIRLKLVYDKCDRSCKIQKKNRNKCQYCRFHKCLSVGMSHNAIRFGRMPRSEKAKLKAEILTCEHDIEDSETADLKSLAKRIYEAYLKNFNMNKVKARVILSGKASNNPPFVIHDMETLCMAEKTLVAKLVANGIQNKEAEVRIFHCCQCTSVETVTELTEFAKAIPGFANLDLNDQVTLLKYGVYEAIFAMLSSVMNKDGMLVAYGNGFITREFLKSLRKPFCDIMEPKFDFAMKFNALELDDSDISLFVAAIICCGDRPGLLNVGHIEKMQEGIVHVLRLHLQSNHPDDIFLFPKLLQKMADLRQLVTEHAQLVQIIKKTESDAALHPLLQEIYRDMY
Test: ATG_PPARa_TRANS: Attagene TRANS-FACTORIAL HepG2 Assay for human Peroxisome Proliferator-activated Receptor alpha (PPARa) (AID 2283001);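 for AC50: potency for gain of reporter signal over DMSO so agonist or activator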
Settings: not given
In short: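 Transfected HepG2 cells treated with test chemical for 24 h. RNA isolated, reverse-transcribed with oligo(dT), PCR-amplified, FAM-labelled and HpaI-digested. Fragments sized by capillary electrophoresis; gain-of-signal fit relative to DMSO.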

SMILES	outcome	AC50
CC=C(C)C(C)=O	inactive	–
CCCCC(CC)COC(=O)/C=C/c1ccc(OC)cc1 (centres undefined)	inactive	–
O=C1CCCCCCCCCCC1	inactive	–
Cc1ccc([N+](=O)[O-])cc1N	inactive	–
CC/C=C\C/C=C\C/C=C\CCCCCCCC(=O)OC	–	30.4 µM (active)
CCN1CN(CC)CN(CC)C1	inactive	–
c1ccc2sc(SSN3CCOCC3)nc2c1	inactive	–
C[N+](C)(C)CCCNS(=O)(=O)C(F)(F)C(F)(F)C(F)(F)C(F)(F)C(F)(F)C(F)(F)C(F)(F)C(F)(F)F	inactive	–
Oc1c(Cl)cc(Cl)c(Cl)c1Cl	–	27.2 µM (active)
Nc1cccc(N)n1	inactive	–
C=CC(=O)NC(C)(C)C	inactive	–
C=CC(=O)OCCCCCCCC(C)C	inactive	–
Oc1ccccc1Cc1ccccc1O	inactive	–
C=CC(=O)NCOCCCC	inactive	–
CC(CCC(=O)O)(c1ccc(O)cc1)c1ccc(O)cc1	inactive	–
Oc1ccc(/C=C/c2cc(O)cc(O)c2)cc1	inactive	–
CCCC(C)C(=O)OCC (centres undefined)	inactive	–
C=C(C)C(=O)OCCCCCCCCCCCC	inactive	–
CC1=NN(c2ccc(S(=O)(=O)O)cc2)C(=O)C1N=Nc1ccccc1 (centres undefined)	inactive	–
CC=CC(=O)OCC(C)C	inactive	–
O=C(Oc1ccccc1)c1ccccc1C(=O)Oc1ccccc1	inactive	–
CCCCCCCO	inactive	–
O=C(O)c1ccc2c(c1)C(=O)OC2=O	inactive	–
CCCCCC1=CCCC1=O	inactive	–
C=CC(=O)OCCCCCCOC(=O)C=C	inactive	–
CC(Cl)COP(=O)(OCC(C)Cl)OCC(C)Cl (centres undefined)	inactive	–
CCC1(C)C(=O)N(Cl)C(=O)N1Cl (centres undefined)	inactive	–
CC(=O)OC1CCCCC1C(C)(C)C (centres undefined)	inactive	–
C=CC(=O)OCC(C)OCC(C)OCC(C)OC(=O)C=C (centres undefined)	inactive	–
CCCCCCC=O	inactive	–
